# Sampled rows, rich in hits. Any-hit rate of the full collection: about 2.4%.
# SENP8 block-1 – blocks human SENP8 cleavage of Nedd8 substrate; Q96LD8; recombinant SENP8, Nedd8 substrate fluorescence; inhibition, % at 20 µM; actives 0.64% (n = 360,000); AID 602440; in the data active = inhibition mostly above about 40%, no sharp cut-off; inactive = mostly below about 27%
# SENP7 inh – SENP7 protease inhibition. recombinant SENP7, Z-RLRGG-aminoluciferin luminescence, 40 min. inhibition, % at 5 µM. actives 1.5% (n = 330,000). AID 434973;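 active = inhibition above about 50% at the single test dose, limit read from the data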;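 also: plate controls were DMSO with enzyme for no effect and no enzyme buffer wells for full effect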
# SENP6 block – blocks the human protease SENP6; actives 1.8% (n = 330,000); Q9GZR1; AID 2599; inhibition, % at 10 µM; Recombinant SENP6 catalytic domain, aminoluciferin luminescence;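 active = inhibition above about 50% at the single tested dose, limit read from the data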;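 also: plate controls were DMSO wells with enzyme for no effect and DMSO wells lacking enzyme for full effect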
# Target sequence (Q9GZR1 628-1112 limits assumed): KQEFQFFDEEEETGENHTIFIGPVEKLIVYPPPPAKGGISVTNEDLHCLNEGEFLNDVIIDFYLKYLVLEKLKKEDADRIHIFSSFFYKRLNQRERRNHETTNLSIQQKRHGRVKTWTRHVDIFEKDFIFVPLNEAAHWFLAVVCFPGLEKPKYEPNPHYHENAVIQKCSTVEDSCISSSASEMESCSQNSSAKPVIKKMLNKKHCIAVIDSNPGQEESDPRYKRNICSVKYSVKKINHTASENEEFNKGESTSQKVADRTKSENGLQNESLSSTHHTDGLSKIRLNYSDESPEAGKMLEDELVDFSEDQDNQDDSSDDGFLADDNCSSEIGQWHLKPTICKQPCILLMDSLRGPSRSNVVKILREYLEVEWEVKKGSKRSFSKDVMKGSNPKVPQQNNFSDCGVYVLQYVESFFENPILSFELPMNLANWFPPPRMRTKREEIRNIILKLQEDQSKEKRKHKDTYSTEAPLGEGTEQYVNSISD
# Platelet DG rel – platelet dense granule release activity; inhibition, %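 (compounds screened at 7.5 µM in platelet-rich plasma)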; human platelet-rich plasma, SFLLRN dense granule ATP release, luminescence; actives 0.22% (n = 300,000);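 active = mean replicate score, as percent of positive control, at or above 50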
# SENP8 block-2 – SENP8 protease inhibition; Q96LD8; purified SENP8, Z-RLRGG-aminoluciferin cleavage, luminescence; inhibition, % at 10 µM; actives 1.2% (n = 330,000); in the data active = inhibition above about 50%
# SENP8 conf – human SENP8 inhibition, confirmed. shares compounds with SENP7 inh. Recombinant SENP8, Z-RLRGG-aminoluciferin luminescence, 60 min. actives 40% (n = 6,200). inhibition, % at 12.5 µM;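 active = mean inhibition across replicates above about 50%, limit read from the data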
# SENP6 conf – human SENP6 inhibition, confirmed. inhibition, % at 12.5 µM. recombinant SENP6, Z-RLRGG-aminoluciferin luminescence. actives 58% (n = 6,200). shares compounds with SENP7 inh
# SENP7 conf – human SENP7 inhibition, confirmed. shares compounds with SENP7 inh. recombinant SENP7, Z-RLRGG-aminoluciferin luminescence, 40 min. inhibition, % at 12.5 µM. actives 69% (n = 6,200). AID 488917
# Casp3 select – caspase-3 inhibition (SENP selectivity assay); actives 60% (n = 6,200); purified caspase-3, Z-DEVD-aminoluciferin luminescence, 60 min; shares compounds with SENP7 inh; AID 488918; inhibition, % at 12.5 µM;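 active = mean inhibition above about 50%, limit read from the data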;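 also: plate controls were enzyme with DMSO for no effect and wells without caspase-3 for full effect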
# SENP luc ctr – counter-screen for SENP inhibitors: luminescence interference | shares compounds with SENP7 inh | actives 39% (n = 6,200) | AID 488919 | inhibition, % at 12.5 µM | Pre-incubated SENP8/Z-RLRGG-aminoluciferin, luciferase luminescence interference;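 active = mean inhibition above about 50% when retested at one dose, limit read from the data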;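 also: plate controls were DMSO wells with completed reaction for no effect and substrate without enzyme for full effect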
# An asterisk follows results filed as active; . = not tested or not shown.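 The calls were made as follows, unless noted: active = mean inhibition above about 50% in the one-dose retest (limit read from the data); inactive = the rest.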
SMILES,SENP8 block-1,SENP7 inh,SENP6 block,Platelet DG rel,SENP8 block-2,SENP8 conf,SENP6 conf,SENP7 conf,Casp3 select,SENP luc ctr
C/C(=N\NC(=O)c1ccc(Br)cc1)c1ccccc1,20,36,70*,16,38,24,55*,36,48,21
O=C(CCN1C(=O)c2ccccc2C1=O)C1=NN[C@@H]2C(=O)N(c3ccc4c(c3)OCCO4)C(=O)[C@H]12,2,-2,1,-7,7,.,.,.,.,.
O=C(NC1=NCCS1)c1ccc(Cl)c(Cl)c1,27,60*,70*,-6,43,11,63*,49,65*,9
Cc1nn(C)c(C(=O)Nc2ccc3c(c2)OCO3)c1[N+](=O)[O-],12,-6,0,-1,3,.,.,.,.,.
COc1cccc(C2CC(c3cccs3)=NN2C(=O)CSC2=NN3CCCC(=O)N=C3S2)c1OC (stereo not given),-237,-11,-22,4,-15,.,.,.,.,.
COc1cc(/C=N/Nc2ccc(C(=O)O)cc2)ccc1O,-224,98*,99*,9,96*,98*,98*,103*,94*,97*
O=C(/C=C/Nc1ccc(F)cc1F)c1ccco1,-168,90*,87*,53*,87*,91*,97*,101*,96*,85*
Cc1nnc(NCC=Cc2ccccc2)s1,5,.,.,.,.,.,.,.,.,.
CC(C)C[C@H](NC(=O)N1CCn2c1nc1ccccc12)C(=O)N[C@@H](Cc1ccccc1)C(=O)O,2,4,-2,13,-7,.,.,.,.,.
Cc1ccc(-c2nn3c(-c4ccccc4)nnc3o2)cc1,15,.,.,.,.,.,.,.,.,.
Cc1ccc(-c2cnc3cc(C)nn3c2)cc1,-5,75*,58*,-13,47,51*,61*,83*,72*,25
CCOC(=O)c1nn(-c2ccc(C)cc2)c(=O)c2c(N)scc12,14,8,22,-2,3,.,.,.,.,.
CCCNC(=O)C1(C)CCCN(C(=O)COCc2ccccc2)C1 (stereo not given),13,.,.,.,.,.,.,.,.,.
CCOC(=O)CSC1=NC(=O)/C(=C\c2ccc(OC(C)=O)cc2)S1,22,78*,72*,-16,47,57*,52*,73*,41,77*
O=C(C1CCC1)N1CCc2cc(S(=O)(=O)NC3CCCc4ccccc43)ccc21 (stereo not given),14,97*,5,10,-3,5,6,3,0,4
c1coc(CNc2nc3ccccc3s2)c1,12,43,58*,-3,17,23,23,70*,55*,41
O=C(O)c1ccc(/C=C/C(=O)c2ccc3c(c2)OCCCO3)cc1,14,43,60*,19,21,70*,57*,74*,2,78*
COc1ccc(C(=O)Nc2ccc(N3CCCC3)cc2)cc1Br,28,1,64*,2,60*,1,20,14,48,12
CCOC(=O)Nc1nnc(-c2ccccc2OC)s1,-173,5,-22,11,-9,.,.,.,.,.
NCCNC[C@@H]1COC2(CCCCCCCCCCC2)O1,17,3,-40,8,-7,.,.,.,.,.
O=C(/C=C/c1ccc2c(c1)OCCCO2)c1ccccc1O,22,84*,88*,30,81*,91*,93*,92*,57*,26
Cc1ccnc(NC(=O)Nc2cccc(F)c2)c1,15,94*,93*,9,73*,56*,72*,89*,72*,17
Cc1ccc(C(=O)Nc2ccccc2C(=O)O)cc1S(=O)(=O)Nc1ccccc1,6,0,62*,-1,33,55*,52*,73*,33,63*
